HSF-1 act – increases HSF-1 driven luciferase reporter signal; NIH3T3-HGL HSF-1 luciferase reporter, MG132, 8 h; 100% = twice DMSO control signal; activation, % at 9 µM; 300,000 tested, 1.7% active; AID 504408;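 active means mean replicate activation of at least 50% with a set share of replicates each reaching 50%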;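 further: 0% = median of the neutral control wells and 100% = twice that signal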
LGR2 inh – Drosophila LGR2 receptor signaling inhibition; inhibition, % at 9.99 µM; AID 720647; 380,000 tested, 0.35% active; HEK293 LGR2, CRE-luciferase, bursicon-stimulated, 4 h;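 active means drop in luminescence signal, shown as inhibition above about 50% in the replicate tests, limit read from the data, passing the limit was not always enough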;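 further: agonist challenge used bursicon conditioned medium at about half maximal strength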
HSF1 inh – HSF1 inhibition | NIH3T3-HGL HSE-luciferase, MG132-induced, luminescence 8 h; active compounds read low | AID 2098 | activity change, negative = inhibition, % at 7.5 µM (by protocol) | 300,000 tested, 0.77% active;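 active means more than half of replicate wells show activity change below -50%, luminescence cut by over half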;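 further: luciferase reports HSF-1 transcriptional activity via heat shock element; 0% = median of DMSO wells and -100% = zero luminescence signal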
TWEAK-Fn14 inh – inhibitors of TWEAK-Fn14 interaction signaling. TWEAK-stimulated Fn14 reporter cells, luciferase luminescence, 8 h. inhibition, % at 10 µM. 360,000 tested, 2% active; in the data active means inhibition above about 50%
TROY signal inh – inhibitors of TROY-dependent NF-kB signaling; Q293 LMP1-TROYcd NF-kB luciferase reporter, 4 h; inhibition, % at 10 µM; 360,000 tested, 0.98% active;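 active means compounds whose plate-normalised and pattern-corrected inhibition of the luciferase reporter signal at the single screening dose is 50% or more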
EBV LMP1 NFkB – reduces LMP1-driven NF-kappaB luciferase signal | AID 504558 | inhibition, % at 12.5 µM | 350,000 tested, 0.69% active | LMP1-induced NF-kappaB luciferase reporter cells, luminescence; in the data active means inhibition above about 41%;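 further: 0% = neutral control wells and 100% = reference inhibitor control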
Active calls of the source: *; ? = inconclusive; . = not tested or not shown. Shown are actives, neighbours in structure and some others; about 3.6% of the full set was active somewhere.

SMILES | HSF-1 act | LGR2 inh | HSF1 inh | TWEAK-Fn14 inh | TROY signal inh | EBV LMP1 NFkB
O=C(COc1ccc(/C=C\[N+](=O)[O-])cc1)N1CCOCC1 | 181* | 2 | 155 | 13 | 25 | 5
COCC(=O)N(C)C[C@H]1Oc2cc(C#CC(C)C)ccc2S(=O)(=O)N([C@@H](C)CO)C[C@@H]1C | . | 0 | . | . | . | .
S=C(NCc1ccco1)N1CCN(c2cccc(Cl)c2)CC1 | 54* | 2 | 44 | 26 | -6 | -5
CC(C)NC(=O)c1ccc(-c2cccc(C(F)(F)F)c2)o1 | -12 | 7 | -1 | -23 | -69 | -12
COC(=O)c1sccc1NC(=O)Nc1ccc(F)cc1 | 70* | 4 | 28 | 12 | -37 | -1
O=C(Nc1ccc(Cl)c(Cl)c1)Nc1nccs1 | 4 | -53 | 6 | 17 | 5 | 66*
CCOC(=O)c1c(O)c2cc(Cl)ccc2n(CC)c1=O | -1 | 0 | 16 | 9 | 2 | .
CCOC(=O)Nc1cc(C(=O)OCC)c(C)nc1C | 22 | . | 6 | 76* | . | -4
O=C(Nc1cc(F)ccc1F)N1C[C@@H]2[C@H](c3ccccc31)[C@@H](CO)N2C(=O)c1ccccc1 | . | -23 | . | . | . | .
C[C@@H]1CN([C@H](C)CO)C(=O)c2cc(NS(=O)(=O)c3cn(C)cn3)ccc2O[C@@H](C)CCCCO[C@H]1CN(C)S(=O)(=O)c1ccccc1 | . | -12 | . | . | . | .
COc1ccccc1N=c1oc2cc(O)ccc2cc1C(N)=O | 27 | . | 1 | 2 | 12 | -2
CS(=O)(=O)N1CCN(c2ccc([N+](=O)[O-])c(NCc3ccccc3)c2)CC1 | -18 | . | -8 | 75* | . | 5
COc1cc(C2CC(=O)c3c([nH]c(C(=O)OCCOC(C)C)c3C)C2)cc(OC)c1OC (configuration not stated) | 8 | 21 | -3 | 61* | 41 | 17
Cc1ccc(-c2cnn(-c3cccc(C(F)(F)F)c3)c2N)cc1 | 53* | . | 18 | -10 | -43 | -48
COc1ccc(N2C(=O)/C(=C\c3ccco3)N=C2SCC(=O)NC(C)C)cc1Cl | 31 | 11 | 16 | -19 | -1 | 5
c1ccc(OCCOCCOc2ccccc2)cc1 | . | -32 | . | -13 | -37 | -4
COc1ccc(CN(C)CCc2ccccn2)cc1OC | 3 | . | 3 | 4 | 6 | 0
CS(=O)(=O)Nc1ccc2c(c1)[C@@H]1C[C@@H](CC(=O)O)O[C@@H](CO)[C@@H]1O2 | . | 2 | . | . | . | .
Oc1c(N=Nc2ccc(F)cc2)ccc2ccccc12 | 5 | 7 | 10 | 54* | 38 | -45
Cc1nc2cc(N3CCN(C)CC3)c(NC(=O)Cc3ccccc3)cc2c(=O)n1Cc1ccccc1 | -13 | . | -15 | 87* | 59* | -8
Oc1ccc2ccccc2c1C=Nc1ccc(Cl)cn1 | -4 | -10 | -2 | 12 | 9 | -5
O=[N+]([O-])c1ccc(CN2CCN(c3nc4ccccc4s3)CC2)cc1 | -4 | -26 | 7 | -18 | -8 | 7
C=CCn1c(O)c(N=NC(=O)OC(C)(C)C)c2ccccc21 | -11 | -15 | 5 | -18 | -22 | 0
Clc1cccc(Cl)c1/C=N/Nc1c(Cl)cncc1Cl | -17 | -4 | -6 | 6 | -17 | -6
CC(C)OCCCNC(=O)C1CCC(CNS(=O)(=O)c2ccccc2)CC1 (configuration not stated) | 3 | 14 | -5 | 5 | 16 | 67*
SMILES | HSF-1 act | LGR2 inh | HSF1 inh | TWEAK-Fn14 inh | TROY signal inh | EBV LMP1 NFkB
COc1ccc(NC(=O)C2CCCO2)cc1 (configuration not stated) | 23 | . | 5 | 3 | -20 | -11
O=C(CS(=O)c1ccc(C(F)(F)F)cc1[N+](=O)[O-])Oc1ccc(Cl)cc1 (configuration not stated) | 73* | . | 65 | -13 | 5 | -6
Cn1cnc(S(=O)(=O)N[C@@H]2C=C[C@@H](CC(=O)NCC3CCCCC3)O[C@H]2CO)c1 | . | -4 | . | . | . | .
O=C(/C=C/Sc1ccccc1)c1ccc(Cl)cc1 | 161* | . | 122 | 78* | 30 | -56
CCCNC(=O)Nc1ccc2c(c1)OC[C@@H](C)N(Cc1ccccc1)C[C@@H](C)[C@@H](OC)CN(C)C2=O | . | -6 | . | . | . | .
C[C@@H]1CN([C@@H](C)CO)C(=O)c2cccc(NS(=O)(=O)c3ccc(F)cc3)c2O[C@H]1CN(C)S(=O)(=O)c1ccc(F)cc1 | . | 6 | . | . | . | .
CC1C(=O)NN=C1C(=O)N/N=C/c1ccco1 (configuration not stated) | 15 | -3 | 2 | -9 | -27 | -2
Cc1ccc(CNc2ccc3c(c2)ncn3C(C)(C)C)cc1 | 26 | -55 | 13 | 8 | 63* | -31
COc1ccc(/C=C(\C#N)C(=O)Nc2cccc(C)n2)cc1 | 71* | -147 | 52 | 7 | -59 | -4
C#C[C@]1(O)CCC2C3CCC4=Cc5oncc5CC4(C)C3CCC21C (some centres not stated) | -5 | . | 5 | 0 | 51* | -5
CC(=O)c1cccc(-c2csc3ncnc(Sc4nnnn4C)c23)c1 | . | ? | . | 75* | 19 | .
O=C(C[C@@H]1C[C@H]2c3cc(NC(=O)c4ccc5c(c4)OCO5)ccc3O[C@H]2[C@@H](CO)O1)NC1CCCCC1 | . | 12 | . | . | . | .
Cc1ccc(S(=O)(=O)Nc2ccc3c(c2)CC(=O)N([C@@H](C)CO)C[C@@H](C)[C@H](CN(C)S(=O)(=O)c2ccc(Cl)cc2)O3)cc1 | . | -7 | . | . | . | .
Cc1ccc(C(=O)Nc2ccc3c(c2)CCC3)o1 | 63* | . | 32 | 1 | -56 | -8
N#CCC(CNc1ncc(C(F)(F)F)cc1Cl)OC(=O)c1ccc(Cl)cc1Cl (configuration not stated) | 79* | 6 | 44 | 3 | -1 | 17
Cc1cc(C(=O)CSc2nnc(-c3ccco3)o2)c(C)n1CC1COc2ccccc2O1 (configuration not stated) | 20 | . | 4 | 85* | . | 4
CC1(C)CC(=O)C2=C(C1)OC(N)=C(C#N)C2C#Cc1ccccc1 (configuration not stated) | 78* | . | 22 | -15 | -6 | -2
COC(=O)c1c(NC(=O)CCCC(=O)O)sc(C)c1C | -41 | . | -24 | 13 | . | 1
CN1C(=O)c2cc(NC(=O)C3CCCC3)ccc2OC[C@@H]2O[C@H](CC(=O)O)CC[C@@H]21 | . | -8 | . | . | . | .
C[C@@H]1CN([C@@H](C)CO)C(=O)c2cccc(NC(=O)NC3CCCCC3)c2O[C@H]1CN(C)CC1CCCCC1 | . | 1 | . | . | . | .
O=C(C[C@H]1C[C@H]2c3cc(NS(=O)(=O)c4ccccc4)ccc3O[C@H]2[C@@H](CO)O1)NC1CCCCC1 | . | 2 | . | . | . | .
CC(=O)C(Cc1ccccc1)NC(=O)CCl (configuration not stated) | -6 | 2 | 3 | 8 | -24 | -10
CO[C@H]1CN(C)C(=O)c2cc(NC(=O)c3cc(C)on3)ccc2OC[C@@H](C)NC[C@H]1C | . | 4 | . | . | . | .

Bioassay records deposited in PubChem BioAssay by several laboratories.
